Laboratory results reported in PubChem BioAssay (NCATS).
Inconclusive results are not listed. A number with no mark means an inactive call. Active and inactive are the calls of the source. The call rests on the fitted dose curve.

What follows are compounds tested against Retinoic acid receptor RXR-alpha (Homo sapiens) (UniProt P19793) (assay: qHTS assay for small molecule agonists of retinoid X receptor alpha signaling (AID 588544)). Details: HEK293T RXRa-UAS-bla, beta-lactamase reporter, 18 h; series mostly up to 76.7 µM; activation: at the top concentration.
Source text: NIH Chemical Genomics Center [NCGC] U.S. Environmental Protection Agency [EPA] National Institutes of Environmental Health Sciences [NIEHS] National Toxicology Program [NTP] NCGC Assay Overview The Retinoid X receptor (RXR), a nuclear hormone receptor is expressed in liver, spleen, placenta, epidermis, central nervous system. These receptors are able to form homo and heterodimers with other nuclear receptors and due to this heterodimerizing ability, RXR functions as master regulators producing diverse physiological effects. Three subtypes of RXR exist; alpha, beta and gamma. Retinoid X receptor alpha (RXR-alpha) has potential roles in metabolic signaling pathways, skin alopecia, dermal cysts, cardiac development, insulin sensitization etc. Therefore screening environmental chemicals on RXR-alpha signaling can be used for the studies focused on such therapeutic applications.
NCGC Assay Protocol Summary Using a beta-lactamase reporter-gene under control of Retinoid X receptor--alpha (RXR-alpha) response element, a cell-based assay [GeneBLAzer (RXR-alpha -UAS-bla assay developed by Invitrogen] was used to measure RXR-alpha ligands signaling. GeneBLAzer RXR-alpha -UAS-bla HEK293T cells were used with assay medium containing 2% charcoal-stripped FBS. The assay was performed in clear bottom black Greiner 1536-well plates. 9-cis-retinoic acid was used in the screen as the positive control. Library compounds were measured for their ability to stimulate the reporter gene activity. Compounds were screened in a titration series in 1536-well format. The fluorescence intensity (405 nm excitation, 460/530 nm emission) was measured using an EnVision plate reader. Data was normalized relative to 9-cis-retinoic acid control (500 nM, 100%), and DMSO only wells (basal, 0%). Concentration-response titration points for each compound were fitted to the Hill equation yielding concentrations of half-maximal stimulation (EC50) and maximal response (efficacy) values. qHTS protocol for RXR-alpha beta-lactamase assay in agonist mode [Step] [Parameter] [Value] [Description] 1. Reagent; 6 uL; 2500 cells/well 2. Incubation; 37 C for 4 hrs 3. Compounds; 23 nL; 0.59 nM to 92 uM 4. Controls (9-cis-retinoic acid); 23 nL, - One column with dose response, start 38 uM, 1:3 dilutions in duplicates - Final concentrations of 500 nM and 50 nM in two columns 5. Incubation; 37 C for 18 hrs 6. Detection reagent; 1 uL of CCF4-dye 7. Incubation; RT for 2 hrs 8. Detection; Fluorescence; Envision plate reader

Retinoic acid receptor RXR-alpha (Homo sapiens), sequence (P19793 whole entry, looked up): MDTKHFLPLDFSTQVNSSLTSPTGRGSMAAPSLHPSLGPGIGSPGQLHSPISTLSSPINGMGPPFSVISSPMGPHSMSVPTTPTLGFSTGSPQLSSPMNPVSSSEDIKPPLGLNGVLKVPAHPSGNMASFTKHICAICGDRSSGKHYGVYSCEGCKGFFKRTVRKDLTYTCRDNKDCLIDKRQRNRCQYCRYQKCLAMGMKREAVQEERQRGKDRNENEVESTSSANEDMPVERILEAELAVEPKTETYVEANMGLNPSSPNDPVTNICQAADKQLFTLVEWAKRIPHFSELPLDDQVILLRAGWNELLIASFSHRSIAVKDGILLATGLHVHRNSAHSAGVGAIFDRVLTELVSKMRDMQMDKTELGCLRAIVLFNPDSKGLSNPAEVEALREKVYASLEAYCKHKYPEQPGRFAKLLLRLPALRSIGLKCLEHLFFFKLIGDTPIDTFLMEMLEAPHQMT

In order of rising “activation” value:
1. N=C(N)c1ccc(OCCCCCOc2ccc(C(=N)N)cc2)cc1  -20.2%
2. C[C@]12C=CC(=O)C=C1CC[C@@H]1[C@@H]2C(=O)C[C@@]2(C)[C@H]1CC[C@]2(O)C(=O)CO  -6.69%
3. CC(=O)CC(c1ccccc1)c1c(O)c2ccccc2oc1=O (stereo unspecified)  -5.56%
4. Cc1ncc([N+](=O)[O-])n1CCO  -4.21%
5. Cc1cc(NS(=O)(=O)c2ccc(N)cc2)no1  -3.62%
6. O=C(N[C@H](CO)[C@H](O)c1ccc([N+](=O)[O-])cc1)C(Cl)Cl  -2.37%
7. S=P(N1CC1)(N1CC1)N1CC1  -2.11%
8. Cc1ccnc2c1NC(=O)c1cccnc1N2C1CC1  -1.21%
9. CCc1cc(C(N)=S)ccn1  0.195%
10. NNC(=O)c1ccncc1  0.321%
11. Cc1noc(NS(=O)(=O)c2ccc(N)cc2)c1C  0.628%
12. O=C(O)c1cc(=O)[nH]c(=O)[nH]1  1.08%
13. N[C@@H](Cc1ccc(O)c(O)c1)C(=O)O  3.42%
14. Cc1nnc(NS(=O)(=O)c2ccc(N)cc2)s1  3.65%
15. OC(Cn1cncn1)(Cn1cncn1)c1ccc(F)cc1F  23.1%

For `NC(N)=NC(N)=NCCc1ccccc1`, the outcome was “inactive”.
